From PubChem
Abeta yeast res – compounds reversing amyloid beta toxicity in yeast; yeast expressing A-beta42, growth rescue, OD600, 48 h; response scale: 0% DMSO, 100% iron-clioquinol control; Potency, µM (titrated, usually from 46.1 µM), hits mostly activators; hit rate 0.063% among 410,000; AID 1347071; also: nearly all actives have a fitted effect of over 55% in size
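Yeast A-beta toxicity model in growth medium with pinned compounds, 48 h at 30 C; growth read as absorbance at 600 nm. Normalized to FeCl3/clioquinol equimolar mix (positive) and DMSO (negative).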
aSyn yeast inh – inhibitors of alpha-synuclein toxicity in yeast; hit rate 0.14% among 370,000; AID 652106; Potency, µM (highest dose often 46.1 µM), usual class: activators; Yeast expressing alpha-synuclein, growth rescue, BacTiter-Glo, 24 h; also: nearly all actives have a fitted effect of over 65% in size
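Rescue of yeast growth: cells expressing toxic alpha-synuclein, induced in galactose at OD600 0.02, incubated with compound 24 h at 30 C. ATP luminescence quantified growth; inhibitors of toxicity appear as activators.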
TDP43 rescue – rescues yeast growth from TDP-43 toxicity; TDP-43 expressing yeast growth rescue, BacTiter-Glo, 24 h; Potency, µM (titrated, usually from 46.1 µM), actives largely listed as activators; hit rate 1.8% among 410,000; also: nearly all actives have a fitted effect of over 50% in size
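Galactose-induced TDP-43 yeast, OD600=0.02, compound pinned; 24 hr, 30 deg C; BacTiter-Glo luminescence for growth. Inhibitors of TDP-43 toxicity read as activators.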
Mito fusion act – blocks mitochondrial division or promotes mitochondrial fusion. Potency, µM (titrated, usually from 46.1 µM), most hits filed as activators. hit rate 0.23% among 320,000. S. cerevisiae fusion-defective mutant growth rescue, CellTiterGlo 48 h; also: nearly all actives have a fitted effect of over 45% in size
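Temperature-sensitive fusion-defective S. cerevisiae (e.g. fzo1-1, mgm1-5) were grown with compound in YPEG medium (3% ethanol, 3% glycerol) for 48 hours at 37C. Growth rescue was measured as viability by CellTiterGlo luminescence after 10 minutes at ambient.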
FUS suppressor – rescues growth of FUS-expressing yeast. Potency, µM (titrated, usually from 76.6 µM), actives largely listed as activators. S. cerevisiae FUS-expressing, growth rescue, OD600, 24 h. hit rate 0.24% among 390,000; also: nearly all actives have a fitted effect of over 55% in size
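Yeast expressing FUS under galactose induction, OD 0.005 in 2% galactose medium; compounds in a dilution series, 24 h at 30C. Growth rescue by absorbance at 600 nm; CP55940 positive control, DMSO negative.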
Hits are given with their value; - = inactive; ? = inconclusive; . = not tested or not shown; ! = repeats disagree; [ ] = remark or other dose. A selection: hits, their analogues and other compounds. The true share with any hit is near 2.2%. Calls follow the shape of the dose curve; as a rule, active = well fitted curve in the direction sought with a large enough effect; inconclusive = small, poorly fitted or top-dose-only effect, or another doubt; inactive = no such curve, though single readings can be large; an effect the other way counts as inactive or inconclusive.

SMILES | Abeta yeast res | aSyn yeast inh | TDP43 rescue | Mito fusion act | FUS suppressor
COc1ccc(NC(=O)Nc2nc3c(s2)CCCC3)cc1 | - | 13µM | 14µM | - | .
CN(C)c1ccc(-c2nc3ncc(Cl)cc3[nH]2)cc1 | . | . | . | . | -
CCOc1ccc(CNC(=O)c2c(C)nn(-c3ccc(F)cc3)c2-n2cccc2)cc1 | - | - | 14µM | . | -
Cc1ccc2cc(C#N)c(N3CCCN(S(=O)(=O)c4ccccc4)CC3)nc2c1C | - | - | - | . | 6.3µM
CCOC(=O)/C=C/C(=O)OCC(=O)Nc1ccc(OC)c(Cl)c1 | - | - | 35.5µM | - | -
Cc1ccc(C(=O)OCCn2cc(C#N)c(=O)[nH]c2=O)cc1 | - | - | -[9.22 µM] | - | -
COc1cccc(C2=NO[C@@H]3C(=O)N(Cc4ccccc4)C(=O)[C@H]23)c1OC | - | - | 12.6µM | - | -
CC(C)(C)c1cc(NC(=O)COc2ccc(Br)cc2)n(-c2ccccc2)n1 | - | - | 20µM | - | -
CC(C)C(=O)Nc1nc(-c2ccccc2)ns1 | ? | - | 13µM | - | -
COc1ccc(OC(=O)OCc2ccccc2)cc1 | - | - | - | . | -
CCn1c(C(=O)N2CCC(C(=O)N3CCN(c4ccc(OC)cc4)CC3)CC2)cc2sccc21 | - | . | 22.4µM | . | -
COc1ccc2oc(-c3ccccc3)c(C(=O)O)c2c1 | - | - | - | ? | -
Cc1cc(SC#N)cc(C)c1NC(=O)CCl | - | - | ? | - | .
CC1C(=O)N(Cc2cn(Cc3ccco3)nn2)CCS(=O)(=O)N1Cc1ccc(-c2ccccc2)cc1 (stereo not drawn) | - | - | - | . | ?
CCc1nc(SCC(=O)c2ccc3c(c2)OCCO3)c2ccccc2n1 | - | - | 18µM | - | -
Cc1ccc(S(=O)(=O)N2CCC3(CC2)OCCN3S(=O)(=O)c2c(C)cc(C)cc2C)cc1 | - | - | - | - | -
COc1ccc(-c2nc3sc(CCNC(=O)c4ccc(Br)o4)c(C)n3n2)cc1 | - | . | 11.2µM | . | ?
CCCNS(=O)(=O)/C=C/c1ccccc1 | - | - | -[9.22 µM] | - | -
O=C(NC1CCCC1)C1c2ccccc2OCC(=O)N1CCc1ccccc1 (stereo not drawn) | - | - | - | . | -
Cc1ccc(F)cc1C(=O)N(Cc1ccccn1)CC1CCCO1 (stereo not drawn) | . | . | . | . | -
CCN(CC)CCCNC(=O)C(C)n1nc(C)n2c(cc3occc32)c1=O (stereo not drawn) | - | . | - | . | -
CCN(CC)C(=S)SCC(=O)c1ccc(Br)cc1 | - | - | ? | 11µM | -
COc1ccc(-c2oc3ccccc3c2C(=O)Oc2ccccc2)cc1 | - | - | 3.5µM | - | -
Cc1cc(Nc2ccc(C)c(Cl)c2)n2nc(Cc3ccccc3)nc2n1 | - | . | 22µM | . | -
COc1ccc(C2=CC(=O)C[C@H](c3ccc(F)cc3)C2)c(F)c1F | - | - | 16µM | ? | ?
SMILES | Abeta yeast res | aSyn yeast inh | TDP43 rescue | Mito fusion act | FUS suppressor
Cc1cc(Nc2ccc(Cl)cc2)n(-c2cccc(Cl)c2)n1 | - | - | 22µM | ? | -
CC(C)C1C(=O)N(Cc2cn(CCC3OCCO3)nn2)CCS(=O)(=O)N1Cc1ccc(-c2ccccc2Cl)cc1 (stereo not drawn) | - | ? | 35µM | . | ?
Cc1cccc2sc(N3CCN(C(=O)c4ccco4)CC3)nc12 | - | . | 11.2µM | . | -
CCCCCC[C@H](CC)CN(C(=O)Oc1ccccc1)c1ccccc1 | . | . | . | . | -
COc1cc(C(=O)NCCc2csc(-c3ccc(Cl)cc3)n2)cc(OC)c1OC | - | . | 22µM | . | -
Cc1ccc(C)n1-c1sc2c(c1C(=O)O)CCCC2 | - | - | - | - | -
N#CCCN(C(=O)CSc1nc2ccccc2c(=O)[nH]1)c1ccc(F)cc1 | - | - | - | . | -
N#CC1=C(N2CCCCC2)c2cc3c(n2C1=O)CCCC3 | - | - | 14µM | - | -
